For part of these data: Measured potencies and affinities stand elsewhere.
Tests used:
Set-up in all cases: scale not given: direction of the effect not stated beside the values
[1] = molecular target: Protein translocase subunit SecA (Escherichia coli (strain K12)) (UniProt P10408); test: Assay to Identify E. coli SecA ATPase Inhibitors; type: functional; settings: 30 µM
[2] = molecular target: T1, Ubiquitin-activating enzyme e1, putative (Leishmania donovani (strain BPK282A1)) (UniProt E9BSI1); test: Leishmania donovani Ubiquitin Activating Enzyme (LdE1); type: functional; settings: 30 µM
T1 sequence (whole entry): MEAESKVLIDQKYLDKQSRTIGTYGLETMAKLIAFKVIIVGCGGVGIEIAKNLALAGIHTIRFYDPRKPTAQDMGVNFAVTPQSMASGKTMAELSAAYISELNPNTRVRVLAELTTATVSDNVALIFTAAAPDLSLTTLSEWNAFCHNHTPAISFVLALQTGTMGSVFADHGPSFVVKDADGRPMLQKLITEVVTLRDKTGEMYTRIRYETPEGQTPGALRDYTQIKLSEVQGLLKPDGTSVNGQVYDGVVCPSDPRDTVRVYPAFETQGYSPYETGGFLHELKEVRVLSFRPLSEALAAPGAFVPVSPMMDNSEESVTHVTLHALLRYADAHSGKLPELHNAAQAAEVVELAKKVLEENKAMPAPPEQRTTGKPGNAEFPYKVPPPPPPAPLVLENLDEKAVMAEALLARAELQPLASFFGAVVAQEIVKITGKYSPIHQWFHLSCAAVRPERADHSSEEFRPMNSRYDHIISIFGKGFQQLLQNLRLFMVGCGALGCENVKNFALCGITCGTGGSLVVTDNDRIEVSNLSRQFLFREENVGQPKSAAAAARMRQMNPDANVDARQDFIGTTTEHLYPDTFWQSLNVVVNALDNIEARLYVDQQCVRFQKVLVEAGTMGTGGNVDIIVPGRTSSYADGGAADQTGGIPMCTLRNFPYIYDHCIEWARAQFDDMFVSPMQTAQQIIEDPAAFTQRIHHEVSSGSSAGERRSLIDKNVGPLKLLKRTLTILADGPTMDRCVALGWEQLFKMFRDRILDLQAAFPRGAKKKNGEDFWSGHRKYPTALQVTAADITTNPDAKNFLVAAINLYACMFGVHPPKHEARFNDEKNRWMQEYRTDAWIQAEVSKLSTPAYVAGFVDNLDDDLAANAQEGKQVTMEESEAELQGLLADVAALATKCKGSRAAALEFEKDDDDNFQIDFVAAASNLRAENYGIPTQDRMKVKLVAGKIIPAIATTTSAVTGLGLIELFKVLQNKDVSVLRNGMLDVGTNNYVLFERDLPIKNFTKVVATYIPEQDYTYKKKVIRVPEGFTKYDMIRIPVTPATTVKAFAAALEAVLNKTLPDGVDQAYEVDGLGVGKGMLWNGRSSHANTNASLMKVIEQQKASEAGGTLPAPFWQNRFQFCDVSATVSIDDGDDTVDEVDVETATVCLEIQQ

[3] = molecular target: AMP-activated protein kinase, AMPK (Homo sapiens) (UniProt P54646+O43741+P54619+Q9UGJ0+Q9Y478+Q13131+Q9UGI9); test: AMP-dependent Kinase enzyme assay. An in vitro enzyme assay that detects ADP turnover that is directly proportional to AMPK activity. This uses naive AMPK that is activated during the assay with MK-8722; type: functional; settings: 30 µM
[4] = molecular target: Sialic acid-binding Ig-like lectin 9 (Homo sapiens) (UniProt Q9Y336); test: Hs-Siglec9 ALPHAscreen SOP 20170721; settings: 10 µM
Sequence of Sialic acid-binding Ig-like lectin 9 (Homo sapiens) (Q9Y336 whole entry): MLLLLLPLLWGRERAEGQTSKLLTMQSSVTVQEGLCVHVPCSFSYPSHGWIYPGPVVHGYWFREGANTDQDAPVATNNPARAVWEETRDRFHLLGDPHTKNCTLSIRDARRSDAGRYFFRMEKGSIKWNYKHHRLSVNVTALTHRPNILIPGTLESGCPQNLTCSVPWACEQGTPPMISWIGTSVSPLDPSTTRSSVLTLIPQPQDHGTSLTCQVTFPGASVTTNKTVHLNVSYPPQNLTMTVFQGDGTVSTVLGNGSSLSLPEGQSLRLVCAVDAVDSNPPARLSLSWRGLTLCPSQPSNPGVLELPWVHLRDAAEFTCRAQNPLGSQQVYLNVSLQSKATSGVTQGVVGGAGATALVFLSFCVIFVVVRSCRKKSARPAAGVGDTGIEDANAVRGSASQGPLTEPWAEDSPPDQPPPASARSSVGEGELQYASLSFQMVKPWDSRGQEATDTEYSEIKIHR

Trypanosoma cruzi = test: Trypanosoma cruzi phosphomannomutase and mannose-1-phosphate guanylyltransferase assay; type: functional; settings: 10 µM
[5] = molecular target: T2, Arginase-2, mitochondrial (Homo sapiens) (UniProt P78540); test: in vitro enzyme assay to detect the production of urea directly proportional to the activity of Arginase II; type: functional; settings: 33.3 µM; further: in the data most compounds retested in dose-response had high values
T2 sequence (whole entry): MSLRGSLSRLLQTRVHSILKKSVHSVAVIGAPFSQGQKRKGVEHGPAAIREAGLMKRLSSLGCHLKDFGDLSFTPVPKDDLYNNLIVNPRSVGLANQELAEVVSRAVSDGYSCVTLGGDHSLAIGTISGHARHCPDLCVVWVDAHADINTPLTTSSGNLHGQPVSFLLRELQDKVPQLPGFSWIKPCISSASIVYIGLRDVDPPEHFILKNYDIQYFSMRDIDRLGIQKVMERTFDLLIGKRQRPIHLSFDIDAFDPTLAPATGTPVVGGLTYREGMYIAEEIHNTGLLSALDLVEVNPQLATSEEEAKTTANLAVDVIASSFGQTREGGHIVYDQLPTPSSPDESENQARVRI

[6] = molecular target: T3, Proteasome subunit beta (Trypanosoma cruzi) (UniProt O96673); test: Trypanosoma cruzi proteasome chymotrypsin-like activity (TcProtChymo) assay.; further: in the data most compounds retested in dose-response had high values; type: functional; settings: 9.37 µM
T3 sequence (whole entry): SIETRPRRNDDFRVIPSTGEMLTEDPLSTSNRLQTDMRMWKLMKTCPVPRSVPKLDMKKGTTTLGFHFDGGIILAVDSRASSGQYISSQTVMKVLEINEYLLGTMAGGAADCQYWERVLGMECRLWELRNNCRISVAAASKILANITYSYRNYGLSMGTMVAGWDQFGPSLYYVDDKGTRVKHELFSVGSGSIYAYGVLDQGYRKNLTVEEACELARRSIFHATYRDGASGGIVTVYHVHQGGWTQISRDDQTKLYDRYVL

Homo sapiens = organism: Homo sapiens; test: To identify inhibition of the IFN signalling (Jak-Stat) pathway via expression of an eGFP reporter gene under the control of an IFN-stimulated response element (ISRE) containing MxA promoter.; type: functional; settings: 30 µM
[7] = molecular target: T4, Tyrosyl-tRNA synthetase, putative (Trypanosoma cruzi (strain CL Brener)) (UniProt Q4DSP6); test: Trypanosoma cruzi tyrosyl tRNA synthetase (TcYRS) _High Tyrosine SOP; type: functional; settings: 30 µM; further: in the data most compounds retested in dose-response had high values
T4 sequence (whole entry): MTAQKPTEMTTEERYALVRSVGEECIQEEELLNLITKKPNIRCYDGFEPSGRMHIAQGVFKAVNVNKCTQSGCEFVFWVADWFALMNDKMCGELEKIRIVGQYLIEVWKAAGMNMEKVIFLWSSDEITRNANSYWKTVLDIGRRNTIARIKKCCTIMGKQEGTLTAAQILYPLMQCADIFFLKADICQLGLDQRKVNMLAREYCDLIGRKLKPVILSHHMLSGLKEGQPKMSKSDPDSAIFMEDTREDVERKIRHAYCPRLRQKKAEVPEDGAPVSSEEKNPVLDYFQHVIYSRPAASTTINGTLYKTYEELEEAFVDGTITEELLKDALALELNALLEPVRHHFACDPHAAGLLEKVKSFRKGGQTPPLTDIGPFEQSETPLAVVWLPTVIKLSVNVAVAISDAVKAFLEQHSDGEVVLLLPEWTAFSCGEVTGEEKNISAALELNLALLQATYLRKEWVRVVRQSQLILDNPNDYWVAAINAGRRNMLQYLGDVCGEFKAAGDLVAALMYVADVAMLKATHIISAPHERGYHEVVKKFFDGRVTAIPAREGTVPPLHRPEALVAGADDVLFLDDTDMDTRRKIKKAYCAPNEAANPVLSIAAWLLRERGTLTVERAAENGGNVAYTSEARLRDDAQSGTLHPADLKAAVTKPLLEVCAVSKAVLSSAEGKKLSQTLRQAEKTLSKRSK

[8] = molecular target: T4, Tyrosyl-tRNA synthetase, putative (Trypanosoma cruzi (strain CL Brener)); test: Trypanosoma cruzi tyrosyl tRNA synthetase (TcYRS) SOP; type: functional; settings: 30 µM
[9] = molecular target: Chromo domain-containing protein 1 (Saccharomyces cerevisiae (strain ATCC 204508 / S288c) (Baker's yeast)) (UniProt P32657); test: ScCHD-1 Enzyme Inhibition Assay; type: functional; settings: 30 µM; further: in the data most compounds retested in dose-response had high values
Sequence of Chromo domain-containing protein 1 (Saccharomyces cerevisiae (strain ATCC 204508 / S288c) (Baker's yeast)) (P32657 whole entry, the tested form may be a part): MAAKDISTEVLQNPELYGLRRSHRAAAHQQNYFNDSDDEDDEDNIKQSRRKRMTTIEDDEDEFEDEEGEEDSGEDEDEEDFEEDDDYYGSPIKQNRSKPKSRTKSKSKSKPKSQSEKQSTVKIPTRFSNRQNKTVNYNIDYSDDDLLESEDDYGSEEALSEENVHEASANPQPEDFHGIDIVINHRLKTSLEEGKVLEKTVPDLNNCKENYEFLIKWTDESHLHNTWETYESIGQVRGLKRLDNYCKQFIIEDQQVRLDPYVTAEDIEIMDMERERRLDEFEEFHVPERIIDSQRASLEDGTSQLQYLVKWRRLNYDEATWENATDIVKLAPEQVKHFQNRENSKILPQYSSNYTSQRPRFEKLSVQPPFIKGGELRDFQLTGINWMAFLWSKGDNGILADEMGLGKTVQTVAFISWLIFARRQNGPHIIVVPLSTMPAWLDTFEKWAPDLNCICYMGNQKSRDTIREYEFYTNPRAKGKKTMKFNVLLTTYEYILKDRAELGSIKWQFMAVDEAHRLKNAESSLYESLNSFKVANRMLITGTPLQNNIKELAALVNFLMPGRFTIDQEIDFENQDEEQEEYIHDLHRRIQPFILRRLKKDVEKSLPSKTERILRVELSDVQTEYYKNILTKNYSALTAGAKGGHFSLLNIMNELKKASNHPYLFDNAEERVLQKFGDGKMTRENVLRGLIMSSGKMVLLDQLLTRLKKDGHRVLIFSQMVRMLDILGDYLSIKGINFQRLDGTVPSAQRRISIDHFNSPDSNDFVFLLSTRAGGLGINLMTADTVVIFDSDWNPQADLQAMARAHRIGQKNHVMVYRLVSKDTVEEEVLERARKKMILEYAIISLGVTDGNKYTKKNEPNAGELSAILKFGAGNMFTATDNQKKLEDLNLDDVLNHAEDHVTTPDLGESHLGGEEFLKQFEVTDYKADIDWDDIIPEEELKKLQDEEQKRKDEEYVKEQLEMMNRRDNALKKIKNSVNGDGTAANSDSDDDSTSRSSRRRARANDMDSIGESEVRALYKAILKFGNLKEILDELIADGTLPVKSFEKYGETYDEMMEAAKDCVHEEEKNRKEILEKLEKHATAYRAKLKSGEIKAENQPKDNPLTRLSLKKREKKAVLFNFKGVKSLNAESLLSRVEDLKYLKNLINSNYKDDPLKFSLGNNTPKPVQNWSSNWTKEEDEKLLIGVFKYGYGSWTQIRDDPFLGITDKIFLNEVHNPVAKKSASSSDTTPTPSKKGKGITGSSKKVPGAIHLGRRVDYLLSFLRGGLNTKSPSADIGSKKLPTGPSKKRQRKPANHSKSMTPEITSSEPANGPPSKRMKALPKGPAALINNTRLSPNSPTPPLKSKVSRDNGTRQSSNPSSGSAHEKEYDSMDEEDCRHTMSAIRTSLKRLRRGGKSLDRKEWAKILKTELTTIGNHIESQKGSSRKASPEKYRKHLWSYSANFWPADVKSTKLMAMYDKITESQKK

Sequence of Protein translocase subunit SecA (Escherichia coli (strain K12)) (P10408 whole entry): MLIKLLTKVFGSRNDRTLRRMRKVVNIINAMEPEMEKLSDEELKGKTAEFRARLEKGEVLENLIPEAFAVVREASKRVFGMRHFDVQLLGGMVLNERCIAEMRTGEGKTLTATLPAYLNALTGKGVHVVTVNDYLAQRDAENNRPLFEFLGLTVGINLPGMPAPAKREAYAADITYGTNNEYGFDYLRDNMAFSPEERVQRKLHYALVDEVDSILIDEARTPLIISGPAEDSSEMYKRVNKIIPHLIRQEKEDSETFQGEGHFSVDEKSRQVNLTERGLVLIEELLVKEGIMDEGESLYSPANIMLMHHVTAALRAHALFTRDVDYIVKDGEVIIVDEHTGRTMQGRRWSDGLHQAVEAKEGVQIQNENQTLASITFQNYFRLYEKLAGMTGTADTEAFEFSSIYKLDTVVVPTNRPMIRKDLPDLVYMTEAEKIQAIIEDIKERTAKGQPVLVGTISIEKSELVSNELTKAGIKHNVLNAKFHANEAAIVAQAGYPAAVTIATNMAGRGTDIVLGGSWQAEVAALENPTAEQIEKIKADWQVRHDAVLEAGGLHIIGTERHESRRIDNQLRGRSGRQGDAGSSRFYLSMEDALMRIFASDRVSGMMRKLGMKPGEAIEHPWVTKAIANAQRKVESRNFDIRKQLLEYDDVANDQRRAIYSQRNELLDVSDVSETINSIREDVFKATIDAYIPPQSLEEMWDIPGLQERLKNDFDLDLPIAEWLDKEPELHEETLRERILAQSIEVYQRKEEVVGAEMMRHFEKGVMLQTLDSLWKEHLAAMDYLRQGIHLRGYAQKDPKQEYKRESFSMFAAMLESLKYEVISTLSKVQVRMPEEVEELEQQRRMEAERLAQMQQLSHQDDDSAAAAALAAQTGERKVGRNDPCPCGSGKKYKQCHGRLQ

| Structure (SMILES) | Percent Effect [1] [%] | Percent Effect [2] [%] | Percent Effect [3] [%] | Percent Effect [4] [%] | Percent Effect (Trypanosoma cruzi) [%] | Percent Effect [5] [%] | Percent Effect [6] [%] | Percent Effect (Homo sapiens) [%] | Percent Effect [7] [%] | Percent Effect [8] [%] | Percent Effect [9] [%] |
| --- | --- | --- | --- | --- | --- | --- | --- | --- | --- | --- | --- |
| COc1c(CNCc2cnn(C)c2)c(C(C)C)nn1C | -4.88 | 23.7 | -11.3 | -0.847 | 3.01 | 3.45 | 7.18 | -15.7 | 6.37 | 21.9 | -13.8 |
| CC(C)N1CC(C(=O)NCCc2csc(-c3ccncc3)n2)CC1=O (stereo not drawn) | -0.366 | 20.8 | 5.98 | -0.897 | 2.26 | -11 | 14.3 | 21 | 6.45 | 16.1 | -6.34 |
| Cc1cnn(CCNCC(O)COc2c(C)ccc(C)c2C)c1 (stereo not drawn) | -5.33 | 20.2 | -11.8 | 20.1 | 6.7 | -4.56 | 8.27 | -1.01 | 7.39 | 21.5 | -4.18 |
